Mm-Cpn inhibitor: Inhibitors of TCP-1 ring complex (TRiC) of Methanococcus maripaludis (MmCpn): qHTS; purified Mm-Cpn ATPase, ADP Transcreener TR-FRET; 330,000 compounds, 0.031% hits; Potency, µM (series often up to 76.9 µM), for inactives: top-dose activity, negative = inhibition, actives largely listed as inhibitors; note: % is set by controls: 0 for no effect and ±100 for the full control effect; nearly all actives have a fitted effect of over 80% in size
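Reaction buffer contained 30 mM Tris pH 7.4, 100 mM KCl, 5 mM MgCl2 and 1 mM DTT. Mm-CPN (25 nM final) hydrolysed 10 uM ATP over 30 min at 37°C; ADP was read by HTRF.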
Integrin act MD: qHTS for Activators of Integrin-Mediated Alleviation for Muscular Dystrophy. alpha7betagal myoblasts, beta-gal FDG fluorescence, 48 h. Potency, µM (highest dose often 38.3 µM), for inactives: top-dose activation, actives largely listed as activators. 350,000 compounds, 0.064% hits. AID 624291, 2012;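 note: 100% = response of the positive control SU9516; nearly all actives have a fitted effect of over 60% in size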
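Alpha7betagal+/- myoblasts (passage 13) were plated 16-24 hr, then exposed to compounds (1:260 dilution of DMSO stock) for 48 hours at 37C. After MPER lysis, β-galactosidase reporter activity was read as FDG fluorescence (ex 480/em 540) after 30 minutes.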
ClpP mod: qHTS Assay for Activators of ClpP; ATP-dependent Clp protease proteolytic subunit (Bacillus subtilis (strain 168)), P80244; purified B. subtilis ClpP, FRET peptide cleavage, 20 min; Potency, µM (highest dose often 57.5 µM), inactives show top-dose activity change, negative = active; 340,000 compounds, 1.9% hits; active = well fitted falling curve with a large enough effect; inconclusive = small, poorly fitted or top-dose-only effect; inactive = no such curve, though single readings can be large or run the other way; note: the source files actives as falling curves though it sought activators and does not explain the sign; nearly all actives have a fitted effect of over 65% in size
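Purified B. subtilis ClpP, 10 microg/mL final in Tris/HCl pH8 with KCl, BSA, glycerol and Tween-20, cleaved an Abz/nitrotyrosine-quenched decapeptide. Fluorescence (ex 320, em 430) was read at 0 and 20 min at room temperature. Delta was normalized to 5.8 microM ADEP and DMSO/no-enzyme controls.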
p53 reactivator: qHTS assay for re-activators of p53 using a Luc reporter. H1299 p53-A138V BP100-luciferase reporter, luminescence, 24 h. Potency, µM (highest dose often 92.2 µM), for inactives: at the highest dose activity change, positive = activation, actives largely listed as activators. 320,000 compounds, 0.063% hits; note: % of control where 0% means no effect; nearly all actives have a fitted effect of over 45% in size
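p53-null H1299 cells stably carrying temperature-sensitive p53-A138V and a BP100-luciferase reporter were pinned with compounds (4-point, 1:5 series) and held 24 hrs at 37 deg C. Luminescence was read 10 min after detection reagent.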
Eya2 inh: qHTS Assay for Inhibitors of the Phosphatase Activity of Eya2. Protein phosphatase EYA2 (Homo sapiens), O00167. recombinant Eya2, OMFP fluorescence dephosphorylation (OMFP is methylfluorescein phosphate). Potency, µM (titrated, usually from 76.9 µM), for inactives: at the top dose activity, negative = inhibition, hits mostly inhibitors. 330,000 compounds, 0.006% hits; note: % is set by controls: 0 for no effect and ±100 for the full control effect
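Eya2 protein (added as 0.2 uM solution) was preincubated with compound for 10 min at ambient temperature in 50 mM HEPES pH 7.5, 50 mM NaCl, 5 uM MgCl2, 0.05% BSA, 1 mM DTT. OMFP (added at 50 uM) then reacted 10 min; fluorescence read at 485/525 nm.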
USP2a block: qHTS Assay for Inhibitors of Ubiquitin-specific Protease USP2a Using CHOP2 as the Reporter; Ubiquitin carboxyl-terminal hydrolase 2 (Homo sapiens), O75604; USP2 core, Ub-CHOP2 coupled fluorogenic reporter, 485/531; 330,000 compounds, 0.01% hits; AID 463254, 2010; Potency, µM (titrated, usually from 38.3 µM), inactives show top-dose activity change, negative = inhibition, most hits filed as inhibitors;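 note: plate controls were DMSO wells for no effect and full inhibition by NEM control for full effect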
Target sequence (O75604 whole entry, looked up): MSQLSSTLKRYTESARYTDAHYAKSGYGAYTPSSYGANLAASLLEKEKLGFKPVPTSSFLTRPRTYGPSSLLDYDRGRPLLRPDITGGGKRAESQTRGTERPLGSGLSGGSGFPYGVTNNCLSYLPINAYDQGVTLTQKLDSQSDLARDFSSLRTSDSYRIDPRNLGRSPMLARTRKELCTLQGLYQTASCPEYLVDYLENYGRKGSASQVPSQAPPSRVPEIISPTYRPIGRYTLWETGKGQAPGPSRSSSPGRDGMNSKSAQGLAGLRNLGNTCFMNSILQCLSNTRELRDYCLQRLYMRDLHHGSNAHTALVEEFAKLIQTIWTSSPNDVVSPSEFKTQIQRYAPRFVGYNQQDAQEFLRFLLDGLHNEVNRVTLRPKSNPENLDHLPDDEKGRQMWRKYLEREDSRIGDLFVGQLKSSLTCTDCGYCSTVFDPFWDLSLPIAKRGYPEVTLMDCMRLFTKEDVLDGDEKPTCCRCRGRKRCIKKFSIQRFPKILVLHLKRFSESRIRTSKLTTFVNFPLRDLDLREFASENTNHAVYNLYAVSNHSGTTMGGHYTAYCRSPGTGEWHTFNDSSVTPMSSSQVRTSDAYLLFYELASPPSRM
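Cell-free coupled assay: 10nM USP2 core preincubated 30min RT with compound in Tris-HCl pH 8.0/CaCl2/CHAPS buffer, then 25nM Ub-CHOP2 and 25nM reporter substrate; fluorescence (Ex 485/Em 531) read after 60min RT, normalized to NEM inhibition, concentration-response curves fitted.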
An asterisk follows results filed as active; ? = inconclusive; . = not tested or not shown. Only a selection was taken, and hits are over-represented in it overall. Unless noted, calls come from the whole dose curve; as a rule, active = well fitted curve in the direction sought with a large enough effect; inconclusive = small, poorly fitted or top-dose-only effect, or another doubt; inactive = no such curve, though single readings can be large; an effect the other way counts as inactive or inconclusive. Potency is the fitted concentration of half-maximal effect.

SMILES | Mm-Cpn inhibitor | Integrin act MD | ClpP mod | p53 reactivator | Eya2 inh | USP2a block
Cc1cc2nc(-c3ccc(SCC(=O)Nc4ccc(S(=O)(=O)NC5CC5)cc4)nc3)[nH]c2cc1C | ? | -16% | 8.9µM* | 2.8µM* | -9% | 1%
CCCCCc1nc(N)c(C#N)c(-c2ccco2)c1CCCC | 0% | -1% | 25µM* | -2% | 10% | 1%
COCCNC(=S)N/N=C(\C)c1ccccc1OC | -13% | -26% | 2.8µM* | 17% | 5% | 1%
CCOc1ccc2ncc3c(-c4cccc(OC)c4)nn(-c4ccccc4)c3c2c1 | . | . | 10µM* | . | . | .
CCC(c1nnnn1CCOC)N(Cc1cc2c(C)cc(C)cc2[nH]c1=O)CC1CCCO1 (centres undefined) | 1% | -10% | 28µM* | -8% | ? | -1%
CCOc1cc(OCC)cc(C(=O)NCc2ccco2)c1 | 1% | -22% | 14µM* | -8% | -6% | -1%
COC(=O)c1ccccc1NC(=O)NC1CCN(Cc2ccccc2)CC1 | -2% | 13% | 28µM* | -14% | 3% | 3%
O=C(Nc1ccc2nc(SCC(=O)N3CCc4ccccc43)sc2c1)c1ccccc1 | . | . | 8.9µM* | . | . | .
COc1ccc(C(=O)NCc2ccccn2)cc1 | 2% | 15% | -2% | 9% | 11% | 11%
CCOc1ccc2c(c1)N(C(=O)CN1C(=O)CCC1=O)C(C)(C)C=C2C | -2% | 12% | 32µM* | 7% | -17% | 1%
COc1cc2c(c3ccccc13)CCCC2=O | . | 16% | 28µM* | . | . | .
Cc1ccc(S(=O)(=O)N2CCN(C(=O)COC(=O)CSc3cc(C)ccc3C)CC2)c(C)c1 | -2% | 37% | -3% | 4% | 6% | 0%
Cc1noc2c1C(c1ccc(N(C)C)cc1)C1=C(CC(C)(C)CC1=O)N2 (centres undefined) | -4% | -28% | -3% | 0% | 11% | 2%
Cc1cccc(Oc2ncnc(N)c2[N+](=O)[O-])c1C | 1% | -22% | -6% | 3% | 5% | 4%
N#CC1=C(N)SC(N)=C(C#N)C1CCc1ccccc1 | -14% | 10% | 32µM* | -17% | -2% | 9%
CCOc1ccc(CCNc2ncnc3onc(C)c23)cc1OCC | . | . | 2% | . | . | .
CCCCNC(=O)CC1N=C2c3ccccc3N=C(SCC(=O)NCc3ccccc3Cl)N2C1=O (centres undefined) | . | . | 18µM* | . | . | .
Cc1cc(C)cc(OC(=O)c2cc(-c3ccc4c(c3)OCCO4)on2)c1 | . | . | 32µM* | . | . | .
COc1ccc(-c2c(C)oc3c(CN4CCN(C)CC4)c(O)ccc3c2=O)cc1 | 1% | 11% | 5% | -1% | -8% | 2%
COc1ccc(-c2cn3c(C)c(C(=O)Nc4ccncc4)sc3n2)cc1 | 45µM* | 2% | 23% | 4% | 18% | 1%
CCOC(=O)c1ccccc1NC(=O)/C=C/C(=O)O | -1% | -8% | 1% | -2% | 4% | 5%
CC(=O)C1=C(c2ccc(Cl)c(Cl)c2)N(C(C)=O)n2cnnc2S1 | . | . | -1% | . | . | .
Ic1ccc(Nc2nc(NCCN3CCOCC3)nc(N3CCCC3)n2)cc1 | . | . | -2% | . | . | .
CC(C)Cc1nc(N2CCN(C(=O)c3ccccc3)CC2)c(C#N)c2c1CCC2 | -8% | 29% | 32µM* | 21% | -17% | 1%
Cc1ccc(S(=O)(=O)N2CCC(CN3C(=O)c4cccc5cccc(c45)C3=O)CC2)cc1 | -7% | -15% | 25µM* | -4% | 2% | 2%
SMILES | Mm-Cpn inhibitor | Integrin act MD | ClpP mod | p53 reactivator | Eya2 inh | USP2a block
Cc1c(C(=O)O)sc2nc3n(c(=O)c12)CCCCC3 | . | 16% | 1% | . | . | .
Cc1cc(C)c(C#N)c(N2CCOCC2)n1 | 0% | -7% | 25µM* | -8% | 4% | 5%
CC(C)c1nc2sc3c(SCC(=O)NCc4ccco4)ncnc3c2c2c1CCC2 | -9% | -48% | 25µM* | -1% | -2% | -1%
CCOC(=O)c1c(-c2ccc(-c3ccccc3)cc2)csc1NC(=O)c1cccc(N2C(=O)CCC2=O)c1 | -27% | 17% | 16µM* | -8% | 6% | 1%
O=C(NCCc1ccc(F)cc1)N[C@@H](Cc1ccccc1)C(=O)O | 2% | 11µM* | 0% | -3% | 11% | -4%
O=C(CN1C(=O)c2ccccc2S1(=O)=O)Nc1cc(S(=O)(=O)N2CCOCC2)ccc1N1CCOCC1 | . | . | -4% | . | . | .
Cc1cc(=O)oc2cc(OCC(=O)OCC(=O)Nc3ccccc3F)ccc12 | ? | 10% | . | -1% | -10% | 3%
COc1ccc2oc(C(=O)OC(C)C(=O)NC3(C#N)CCCCC3)c(C)c2c1 (centres undefined) | -4% | 10% | 25µM* | -3% | 12% | 3%
O/N=C(/CI)c1ccc2ccccc2c1 | . | . | -7% | . | . | .
COc1cc2[nH]c(=O)n3nc(-c4ccccc4)nc3c2cc1OC | -1% | 3% | ? | 6% | -24% | 7%
CC1=Nc2ccccc2/C1=C/c1ccc(N(C)C)cc1 | . | . | -8% | . | . | .
Cn1c(N)c(C#N)c(C#N)c1-c1ccccc1 | 0% | -6% | -30% | 18% | 20% | 6%
CCCCn1c(N)c(N(CCC(C)C)C(=O)CCCc2nc3ccccc3s2)c(=O)[nH]c1=O | -21% | -40% | -2% | 5% | 17% | 2%
COc1cc(C(=O)NCCCNc2nc3cc(C)cc(C)c3cc2C#N)cc(OC)c1OC | -2% | -31% | 25µM* | -3% | 5% | -1%
Cc1ccc(S(=O)(=O)c2nc(-c3ccccc3Cl)oc2N(C)C)cc1 | 1% | 27% | -14% | 16% | 3% | 0%
Cc1ccc(-c2cc3cccc[n+]3cc2-c2ccc(C)cc2)cc1 | 0% | -52% | 2.8µM* | -18% | -2% | 2%
N=c1c(C(=O)NCc2ccco2)cc2c(=O)n3ccccc3nc2n1CCc1ccccc1 | 0% | -33% | 28µM* | 27% | -12% | -1%
Cc1ccc(Nc2c(-c3c[nH]c4ccccc34)nc3ccccn23)cc1 | . | . | 4% | . | . | .
C=C1C=C(C)n2ncc(C(=O)N(CCc3ccccc3)Cc3ccccc3)c2N1 | . | . | 5% | . | . | .
O=C(c1ccc(CN2CCc3ccccc3C2)cc1)N1CCN(c2ccccc2)CC1 | -2% | -15% | 32µM* | -1% | -2% | 3%

Assay outcomes: PubChem, National Center for Advancing Translational Sciences (NCATS)
